{"source": "the supplement of paper PMC7724964", "note": "± gives the standard deviation of the averaged measurements.", "data": [{"target": "T1, ALDOA 1-364 Glycolytic (domain begin residue: 1, domain end residue: 364), P04075", "T1 chain": "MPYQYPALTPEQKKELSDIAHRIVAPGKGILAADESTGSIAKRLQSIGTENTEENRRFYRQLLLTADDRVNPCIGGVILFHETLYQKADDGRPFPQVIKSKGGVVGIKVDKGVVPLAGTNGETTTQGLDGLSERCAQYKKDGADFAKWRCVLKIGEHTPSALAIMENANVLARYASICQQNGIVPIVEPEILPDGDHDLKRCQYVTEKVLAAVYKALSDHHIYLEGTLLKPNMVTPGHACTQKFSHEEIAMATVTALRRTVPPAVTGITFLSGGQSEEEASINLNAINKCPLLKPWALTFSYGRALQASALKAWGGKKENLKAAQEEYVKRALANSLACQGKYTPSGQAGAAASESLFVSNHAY", "assay": "phage ELISA signal ratio (GST-PRM binding over GST background); higher = stronger binding of peptide-phage to the PRM", "description": "(§1)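 Phage-displayed random hexadecapeptides (Cys-free, flanked by invariant Gly linkers, fused to the M13 P8 major coat protein) were selected over 5 rounds against GST-fused human PRM domains. Individual clones from rounds 4-5 were tested by phage ELISA, and positive clones binding the target but not GST were sequenced. Values are the ELISA signal ratio of target over background (GST); the background signal is given separately.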", "values": [{"binder": "AWSYLHGEWEWVQPVM", "phage ELISA signal ratio": 14.5}]}, {"target": "T2, BTN1A1 285-479 SPRY (domain begin residue: 285, domain end residue: 479), Q13410", "T2 chain": "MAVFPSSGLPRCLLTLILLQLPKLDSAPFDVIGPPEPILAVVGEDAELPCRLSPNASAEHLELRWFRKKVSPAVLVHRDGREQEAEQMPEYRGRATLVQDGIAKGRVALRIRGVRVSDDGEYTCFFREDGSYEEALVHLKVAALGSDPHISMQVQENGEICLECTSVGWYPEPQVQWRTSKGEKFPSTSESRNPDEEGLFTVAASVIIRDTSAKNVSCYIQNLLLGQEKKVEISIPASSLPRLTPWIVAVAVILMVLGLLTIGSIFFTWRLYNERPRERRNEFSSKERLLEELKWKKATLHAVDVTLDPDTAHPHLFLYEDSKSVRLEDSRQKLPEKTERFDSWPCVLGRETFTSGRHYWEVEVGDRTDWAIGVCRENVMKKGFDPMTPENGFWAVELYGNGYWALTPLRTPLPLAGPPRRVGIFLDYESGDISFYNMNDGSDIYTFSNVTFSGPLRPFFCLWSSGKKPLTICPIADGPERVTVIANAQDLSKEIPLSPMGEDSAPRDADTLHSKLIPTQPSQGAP", "assay": "phage ELISA signal ratio (GST-PRM binding over GST background); higher = stronger binding of peptide-phage to the PRM", "description": "as §1", "values": [{"binder": "PKTGEPWHPWIPHWLA", "phage ELISA signal ratio": 8.34}]}, {"target": "T3, ARID4A 568-634 Tudor-knot (domain begin residue: 568, domain end residue: 634), P29374", "T3 chain": "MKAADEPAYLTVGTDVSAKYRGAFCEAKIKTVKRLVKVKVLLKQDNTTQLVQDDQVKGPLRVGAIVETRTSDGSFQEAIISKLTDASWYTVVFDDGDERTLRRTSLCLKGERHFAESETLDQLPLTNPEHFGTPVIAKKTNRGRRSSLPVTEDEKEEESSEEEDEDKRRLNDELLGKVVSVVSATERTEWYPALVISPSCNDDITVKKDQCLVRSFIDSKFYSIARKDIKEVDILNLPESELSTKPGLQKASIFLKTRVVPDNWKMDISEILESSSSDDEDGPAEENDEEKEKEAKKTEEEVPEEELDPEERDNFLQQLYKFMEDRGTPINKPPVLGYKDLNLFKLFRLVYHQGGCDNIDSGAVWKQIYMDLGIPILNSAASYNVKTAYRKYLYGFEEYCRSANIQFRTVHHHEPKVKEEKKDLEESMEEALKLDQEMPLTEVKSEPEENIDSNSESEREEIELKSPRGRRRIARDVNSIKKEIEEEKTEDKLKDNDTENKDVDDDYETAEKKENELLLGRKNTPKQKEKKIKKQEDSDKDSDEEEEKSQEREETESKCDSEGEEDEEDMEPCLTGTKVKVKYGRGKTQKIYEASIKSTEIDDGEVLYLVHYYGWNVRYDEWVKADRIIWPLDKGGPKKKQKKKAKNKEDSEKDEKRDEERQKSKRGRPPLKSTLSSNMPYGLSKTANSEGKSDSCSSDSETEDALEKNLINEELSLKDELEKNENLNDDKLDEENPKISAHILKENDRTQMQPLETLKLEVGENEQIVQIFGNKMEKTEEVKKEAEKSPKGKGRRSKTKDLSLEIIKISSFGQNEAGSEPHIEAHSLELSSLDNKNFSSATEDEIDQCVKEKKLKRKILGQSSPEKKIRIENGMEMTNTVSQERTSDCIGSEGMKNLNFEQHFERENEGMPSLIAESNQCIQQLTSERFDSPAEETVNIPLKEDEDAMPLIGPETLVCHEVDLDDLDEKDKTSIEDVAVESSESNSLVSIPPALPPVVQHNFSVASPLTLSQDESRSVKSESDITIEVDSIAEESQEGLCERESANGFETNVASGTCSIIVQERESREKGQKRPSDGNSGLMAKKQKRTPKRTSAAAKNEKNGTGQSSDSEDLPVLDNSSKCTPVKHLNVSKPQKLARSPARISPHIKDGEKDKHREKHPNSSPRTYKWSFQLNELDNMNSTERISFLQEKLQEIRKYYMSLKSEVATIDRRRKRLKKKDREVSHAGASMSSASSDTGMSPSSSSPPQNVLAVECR", "assay": "phage ELISA signal ratio (GST-PRM binding over GST background); higher = stronger binding of peptide-phage to the PRM", "description": "as §1", "values": [{"binder": "DGWGWDHIEIEMPYEE", "phage ELISA signal ratio": 12.4}, {"binder": "STDIWDMWREWNEIDM", "phage ELISA signal ratio": "9.5 ± 0.67"}]}, {"target": "T4, SND1 650-910 TUDOR+SNase (domain begin residue: 650, domain end residue: 910), Q7KZF4", "T4 chain": "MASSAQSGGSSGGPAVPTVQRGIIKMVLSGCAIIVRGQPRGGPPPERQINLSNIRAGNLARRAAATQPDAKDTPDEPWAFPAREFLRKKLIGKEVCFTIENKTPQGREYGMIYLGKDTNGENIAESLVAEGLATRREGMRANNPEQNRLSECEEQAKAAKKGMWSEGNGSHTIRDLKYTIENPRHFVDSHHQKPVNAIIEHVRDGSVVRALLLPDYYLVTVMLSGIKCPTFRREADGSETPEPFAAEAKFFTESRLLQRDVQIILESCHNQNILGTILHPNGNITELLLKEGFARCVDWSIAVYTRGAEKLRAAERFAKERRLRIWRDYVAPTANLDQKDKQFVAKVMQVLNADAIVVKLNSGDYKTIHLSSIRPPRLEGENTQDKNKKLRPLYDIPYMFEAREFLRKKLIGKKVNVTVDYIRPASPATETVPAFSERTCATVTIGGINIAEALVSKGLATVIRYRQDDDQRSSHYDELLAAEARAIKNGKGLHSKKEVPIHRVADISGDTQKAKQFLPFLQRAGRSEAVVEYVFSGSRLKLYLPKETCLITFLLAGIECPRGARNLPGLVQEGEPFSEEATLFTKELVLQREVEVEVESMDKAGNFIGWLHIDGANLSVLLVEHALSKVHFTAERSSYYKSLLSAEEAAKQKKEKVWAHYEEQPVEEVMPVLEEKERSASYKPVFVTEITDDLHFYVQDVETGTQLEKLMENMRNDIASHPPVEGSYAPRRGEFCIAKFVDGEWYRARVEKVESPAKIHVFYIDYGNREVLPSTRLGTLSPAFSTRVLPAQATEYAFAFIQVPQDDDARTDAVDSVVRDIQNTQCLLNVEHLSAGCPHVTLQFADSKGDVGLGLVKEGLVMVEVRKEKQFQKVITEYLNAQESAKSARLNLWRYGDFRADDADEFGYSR", "assay": "phage ELISA signal ratio (GST-PRM binding over GST background); higher = stronger binding of peptide-phage to the PRM", "description": "as §1", "values": [{"binder": "DGWGWDHIEIEMPYEE", "phage ELISA signal ratio": 8.36}]}, {"target": "T5, CAPNS1 1-268 EF-hand_8+EF-hand_5 (domain begin residue: 1, domain end residue: 268), P04632", "T5 chain": "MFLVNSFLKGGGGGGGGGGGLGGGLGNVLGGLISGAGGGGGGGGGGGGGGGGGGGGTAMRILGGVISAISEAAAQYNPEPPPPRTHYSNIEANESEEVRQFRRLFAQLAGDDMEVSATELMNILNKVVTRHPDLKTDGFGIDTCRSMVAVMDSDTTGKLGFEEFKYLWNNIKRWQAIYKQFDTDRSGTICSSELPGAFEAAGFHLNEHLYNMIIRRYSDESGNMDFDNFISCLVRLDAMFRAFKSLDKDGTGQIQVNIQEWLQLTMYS", "assay": "phage ELISA signal ratio (GST-PRM binding over GST background); higher = stronger binding of peptide-phage to the PRM", "description": "as §1", "values": [{"binder": "YQQDLVDFLWNDLYAF", "phage ELISA signal ratio": 22.7}]}, {"target": "KMT2C 1055-1137 PHD (domain begin residue: 1055, domain end residue: 1137)", "assay": "phage ELISA signal ratio (GST-PRM binding over GST background); higher = stronger binding of peptide-phage to the PRM", "description": "as §1", "values": [{"binder": "STDIWDMWREWNEIDM", "phage ELISA signal ratio": 6.74}]}, {"target": "KMT2C 995-1055 PHD (domain begin residue: 995, domain end residue: 1055)", "assay": "phage ELISA signal ratio (GST-PRM binding over GST background); higher = stronger binding of peptide-phage to the PRM", "description": "as §1", "values": [{"binder": "STDIWDMWREWNEIDM", "phage ELISA signal ratio": 5.38}]}, {"target": "SETD1A 2-220 RRM_1 (domain begin residue: 2, domain end residue: 220), O15047", "sequence (O15047 whole entry)": "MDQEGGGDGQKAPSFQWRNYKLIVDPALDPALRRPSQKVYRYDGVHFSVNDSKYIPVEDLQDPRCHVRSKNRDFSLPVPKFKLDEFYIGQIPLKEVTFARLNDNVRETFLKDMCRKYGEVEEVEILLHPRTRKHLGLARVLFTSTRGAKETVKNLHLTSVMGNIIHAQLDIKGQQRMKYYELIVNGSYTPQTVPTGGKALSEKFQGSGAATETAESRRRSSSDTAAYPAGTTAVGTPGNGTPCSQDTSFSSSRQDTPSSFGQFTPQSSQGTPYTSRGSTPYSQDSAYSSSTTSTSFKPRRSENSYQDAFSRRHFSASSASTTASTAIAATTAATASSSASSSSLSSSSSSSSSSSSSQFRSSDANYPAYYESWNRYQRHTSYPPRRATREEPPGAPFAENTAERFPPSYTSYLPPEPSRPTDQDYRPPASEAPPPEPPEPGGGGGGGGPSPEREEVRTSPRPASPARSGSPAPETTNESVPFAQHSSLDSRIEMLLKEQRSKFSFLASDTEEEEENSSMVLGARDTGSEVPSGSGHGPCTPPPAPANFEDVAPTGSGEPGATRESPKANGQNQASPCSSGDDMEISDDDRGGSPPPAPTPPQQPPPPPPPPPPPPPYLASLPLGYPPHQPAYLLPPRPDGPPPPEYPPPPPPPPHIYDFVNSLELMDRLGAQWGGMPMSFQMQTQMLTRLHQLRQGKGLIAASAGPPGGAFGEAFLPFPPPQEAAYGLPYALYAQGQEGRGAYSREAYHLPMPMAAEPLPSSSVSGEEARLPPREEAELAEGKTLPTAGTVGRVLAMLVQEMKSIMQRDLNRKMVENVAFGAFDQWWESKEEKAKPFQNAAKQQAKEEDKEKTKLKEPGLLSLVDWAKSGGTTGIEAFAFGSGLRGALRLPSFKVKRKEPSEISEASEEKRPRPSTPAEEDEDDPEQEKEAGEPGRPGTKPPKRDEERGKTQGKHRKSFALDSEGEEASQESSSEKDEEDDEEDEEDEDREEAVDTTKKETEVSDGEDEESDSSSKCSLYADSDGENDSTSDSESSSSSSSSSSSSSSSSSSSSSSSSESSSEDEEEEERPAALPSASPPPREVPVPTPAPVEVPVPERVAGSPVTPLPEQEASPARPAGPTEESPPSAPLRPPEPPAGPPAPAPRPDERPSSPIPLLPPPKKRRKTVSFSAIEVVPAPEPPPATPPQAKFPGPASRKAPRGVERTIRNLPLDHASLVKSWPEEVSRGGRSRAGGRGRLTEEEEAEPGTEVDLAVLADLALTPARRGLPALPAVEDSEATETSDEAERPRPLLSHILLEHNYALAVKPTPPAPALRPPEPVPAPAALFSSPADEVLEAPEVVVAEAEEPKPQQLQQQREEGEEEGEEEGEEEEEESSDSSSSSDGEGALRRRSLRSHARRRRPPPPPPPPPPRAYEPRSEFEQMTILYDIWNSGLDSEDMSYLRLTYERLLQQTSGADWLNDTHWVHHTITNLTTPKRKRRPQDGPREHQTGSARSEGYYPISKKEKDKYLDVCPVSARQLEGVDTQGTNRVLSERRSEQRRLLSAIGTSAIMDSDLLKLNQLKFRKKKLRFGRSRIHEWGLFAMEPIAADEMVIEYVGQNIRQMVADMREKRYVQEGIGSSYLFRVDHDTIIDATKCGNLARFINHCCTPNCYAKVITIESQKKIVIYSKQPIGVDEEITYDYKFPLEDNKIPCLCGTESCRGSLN", "assay": "phage ELISA signal ratio (GST-PRM binding over GST background); higher = stronger binding of peptide-phage to the PRM", "description": "as §1", "values": [{"binder": "STDIWDMWREWNEIDM", "phage ELISA signal ratio": 12}]}, {"target": "T6, TDRD1 261-449 TUDOR (domain begin residue: 261, domain end residue: 449), Q9BXT4", "T6 chain": "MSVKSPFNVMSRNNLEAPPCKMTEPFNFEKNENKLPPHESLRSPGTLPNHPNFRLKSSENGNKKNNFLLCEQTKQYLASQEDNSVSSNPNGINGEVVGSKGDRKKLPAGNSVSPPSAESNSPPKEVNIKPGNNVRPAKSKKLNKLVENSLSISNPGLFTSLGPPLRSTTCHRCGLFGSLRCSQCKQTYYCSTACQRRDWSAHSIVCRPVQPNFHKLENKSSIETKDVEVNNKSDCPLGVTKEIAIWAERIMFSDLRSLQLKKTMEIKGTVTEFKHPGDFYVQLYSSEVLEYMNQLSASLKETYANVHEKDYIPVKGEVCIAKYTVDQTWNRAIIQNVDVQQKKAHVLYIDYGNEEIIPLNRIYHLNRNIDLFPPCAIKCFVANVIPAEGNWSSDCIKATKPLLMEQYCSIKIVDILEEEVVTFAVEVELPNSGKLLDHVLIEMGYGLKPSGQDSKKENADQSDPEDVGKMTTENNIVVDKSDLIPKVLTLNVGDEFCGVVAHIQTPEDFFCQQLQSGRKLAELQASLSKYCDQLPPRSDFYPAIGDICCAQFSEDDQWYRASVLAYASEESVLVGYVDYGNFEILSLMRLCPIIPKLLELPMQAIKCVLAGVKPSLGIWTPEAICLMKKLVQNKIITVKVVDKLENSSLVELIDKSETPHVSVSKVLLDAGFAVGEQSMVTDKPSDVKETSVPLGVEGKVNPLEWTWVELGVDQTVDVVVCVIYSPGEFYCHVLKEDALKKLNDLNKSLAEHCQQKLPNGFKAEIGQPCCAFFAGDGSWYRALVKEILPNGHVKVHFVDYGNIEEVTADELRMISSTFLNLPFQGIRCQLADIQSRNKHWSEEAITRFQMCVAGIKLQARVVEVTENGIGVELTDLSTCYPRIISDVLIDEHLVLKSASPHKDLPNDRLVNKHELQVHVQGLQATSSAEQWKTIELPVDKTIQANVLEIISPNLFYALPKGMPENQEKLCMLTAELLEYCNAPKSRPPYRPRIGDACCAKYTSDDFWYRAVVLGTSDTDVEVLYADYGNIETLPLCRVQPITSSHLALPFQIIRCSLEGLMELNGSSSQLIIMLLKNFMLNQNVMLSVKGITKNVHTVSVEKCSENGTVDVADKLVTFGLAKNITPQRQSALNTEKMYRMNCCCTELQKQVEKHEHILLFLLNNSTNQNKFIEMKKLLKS", "assay": "phage ELISA signal ratio (GST-PRM binding over GST background); higher = stronger binding of peptide-phage to the PRM", "description": "as §1", "values": [{"binder": "STDIWDMWREWNEIDM", "phage ELISA signal ratio": 9.16}]}, {"target": "T7, TDRKH 290-430 TUDOR+SNase (domain begin residue: 290, domain end residue: 430), Q9Y2W6", "T7 chain": "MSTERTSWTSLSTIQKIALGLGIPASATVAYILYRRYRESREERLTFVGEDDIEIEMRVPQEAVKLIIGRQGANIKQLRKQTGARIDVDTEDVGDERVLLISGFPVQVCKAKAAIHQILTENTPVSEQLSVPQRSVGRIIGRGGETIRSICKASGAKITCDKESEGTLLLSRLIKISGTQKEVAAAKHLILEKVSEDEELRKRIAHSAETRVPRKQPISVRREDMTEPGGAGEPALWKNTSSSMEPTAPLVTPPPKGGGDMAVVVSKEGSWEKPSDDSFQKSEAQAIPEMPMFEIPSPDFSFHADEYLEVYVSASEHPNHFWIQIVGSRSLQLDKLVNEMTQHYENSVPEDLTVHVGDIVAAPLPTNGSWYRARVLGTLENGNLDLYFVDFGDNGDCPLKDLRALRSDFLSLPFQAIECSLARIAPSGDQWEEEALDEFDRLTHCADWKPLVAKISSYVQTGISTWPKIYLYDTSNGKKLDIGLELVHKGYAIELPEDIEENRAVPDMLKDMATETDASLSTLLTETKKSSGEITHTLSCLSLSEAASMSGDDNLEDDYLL", "assay": "phage ELISA signal ratio (GST-PRM binding over GST background); higher = stronger binding of peptide-phage to the PRM", "description": "as §1", "values": [{"binder": "STDIWDMWREWNEIDM", "phage ELISA signal ratio": 6.85}]}]}
